Here are results for 13 compounds from PubChem BioAssay (EPA / NIEHS).

Results filed as inconclusive are left out. Calls of active or inactive are those of the source. Rule for the calls: active = hit-call score of the fitted dose curve at least 0.9, where 1 is the maximum; inconclusive = response in the unintended direction; inactive = score below 0.9.

Chain of PGR (gene 5241) (P06401 whole entry, looked up): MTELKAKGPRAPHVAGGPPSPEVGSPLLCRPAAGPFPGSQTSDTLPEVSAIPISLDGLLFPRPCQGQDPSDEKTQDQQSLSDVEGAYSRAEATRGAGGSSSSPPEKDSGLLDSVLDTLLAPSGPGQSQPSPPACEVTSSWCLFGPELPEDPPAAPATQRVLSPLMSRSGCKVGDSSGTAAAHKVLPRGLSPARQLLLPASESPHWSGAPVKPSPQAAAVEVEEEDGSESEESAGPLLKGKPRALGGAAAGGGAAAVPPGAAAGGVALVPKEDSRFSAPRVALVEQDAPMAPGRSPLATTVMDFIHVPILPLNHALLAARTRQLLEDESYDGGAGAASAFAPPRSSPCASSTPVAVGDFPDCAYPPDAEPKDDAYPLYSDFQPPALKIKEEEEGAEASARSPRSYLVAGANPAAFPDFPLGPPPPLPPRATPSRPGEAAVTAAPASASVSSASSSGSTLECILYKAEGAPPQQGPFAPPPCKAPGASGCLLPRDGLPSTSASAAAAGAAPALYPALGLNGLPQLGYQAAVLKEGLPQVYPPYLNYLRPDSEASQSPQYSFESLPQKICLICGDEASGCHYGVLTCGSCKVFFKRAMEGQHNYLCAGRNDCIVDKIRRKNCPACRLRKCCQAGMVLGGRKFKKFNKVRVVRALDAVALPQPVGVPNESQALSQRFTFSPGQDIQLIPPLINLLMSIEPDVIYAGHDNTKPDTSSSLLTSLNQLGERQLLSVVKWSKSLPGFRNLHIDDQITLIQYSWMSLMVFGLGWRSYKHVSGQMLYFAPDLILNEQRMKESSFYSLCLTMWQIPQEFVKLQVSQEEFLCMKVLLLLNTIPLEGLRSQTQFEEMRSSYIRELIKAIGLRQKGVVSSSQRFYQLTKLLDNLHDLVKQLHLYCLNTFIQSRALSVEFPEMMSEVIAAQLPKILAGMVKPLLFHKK

For the assay, the target named is PGR (gene 5241) (UniProt P06401). Put plainly: NVS_NR_hPR: NovaScreen (NVS) Nuclear Receptor Binding Assay for human Progestron Receptor (PR) (AID 2283360).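 Note: active means loss of bound radioligand signal versus DMSO baseline.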 As to the method:
NVS_NR_hPR is a biochemical, single-readout assay that uses extracted gene-proteins from T47D in a cell-free assay. Measurements were taken 18 hours after chemical dosing in a 96-well plate.NVS_NR_hPR is one of one assay component(s) measured or calculated from the NVS_NR_hPR assay. It is designed to make measurements of radioligand binding, a form of binding reporter, as detected with scintillation counting signals by Lysate-based radiodetection technology.Data from the assay component NVS_NR_hPR was analyzed into 1 assay endpoint. This assay endpoint, NVS_NR_hPR, was analyzed in the positive analysis fitting direction relative to DMSO as the negative control and baseline of activity. Using a type of binding reporter, loss-of-signal activity can be used to understand changes in the binding as they relate to the gene PGR. Furthermore, this assay endpoint can be referred to as a primary readout, because the performed assay has only produced 1 assay endpoint. To generalize the intended target to other relatable targets, this assay endpoint is annotated to the nuclear receptor intended target family, where the subfamily is steroidal.
Binding assays used specific radioligands (tritiated, iodinated) with non-radioactive competitive displacement ligands in agonist or antagonist protocols (as indicated) and various reference compounds and inhibitors to titrate specific binding to receptors and transporters. Most enzyme assays (CYPs, kinases, phosphatases, proteases, HDACs) used recombinant protein and specific substrates (fluorescence mostly, some colorimetric and radioactive) and inhibitors, followed by a biochemical separation of substrate and product. All assays for the biochemical HTS were initially run in duplicate at a single concentration (10 uM for CYP450 assays and 25 uM for all others). […] Each assay was run with positive and negative controls, and concurrent controls on every plate. The follow-up (secondary) screen tested active chemical-pairs in concentration series, as well as a few additional assays not tested in the primary screen, some selected negative inactives, and several cases re-run in the concentration series for confirmatory purposes.
Regarding `CCOP(=S)(OCC)SCn1c(=O)oc2cc(Cl)ccc21`, the compound was classed as inactive. As for `CCNc1nc(Cl)nc(NC(C)C)n1`, the outcome was inactive. Turning to `CNC(=O)ON=CC(C)(C)SC`, the outcome was inactive. Turning to `CCCCNC(=O)OCC#CI`, the result was inactive. The same measure, in the same setting: the result for `CCCCOC(=O)c1ccccc1C(=O)OCCCC` reads “inactive”; that for `COC(=O)c1ccccc1C(=O)OC`, “inactive”.

In the case of `CO/C=C(/C(=O)OC)c1ccccc1Oc1cc(Oc2ccccc2C#N)ncn1`, the compound was classed as inactive. Same read-out and setting: the result for `CC1COC(Cn2cncn2)(c2ccc(Oc3ccc(Cl)cc3)cc2Cl)O1` (stereo not drawn) reads “inactive”.

A word on the AC50: it is the concentration at which the activity in the assay is half-maximal. In the case of `CCCN(CCC)c1c([N+](=O)[O-])cc(S(N)(=O)=O)cc1[N+](=O)[O-]`, the AC50 was 4.36 µM (active). On to `CCOC(=O)CC(SP(=S)(OC)OC)C(=O)OCC` (stereo not drawn), for which the compound was classed as inactive. As for `CCCC1COC(Cn2cncn2)(c2ccc(Cl)cc2Cl)O1` (stereo not drawn), the result was inactive. Still for that read-out and setting: the entry for `CC(C)Oc1cc(-n2nc(C(C)(C)C)oc2=O)c(Cl)cc1Cl` is “inactive”; for `CON(C)C(=O)Nc1ccc(Cl)c(Cl)c1` it is “inactive”.
